The values that follow come from PubChem BioAssay AID485346 (Sanford-Burnham Center for Chemical Genomics, 2010).

The inhibition is the relative decrease from the control value, in per cent.

In all, about 330,000 compounds went through this assay and about 10,000 (3%) were called active.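 Rule for the calls: active = inhibition of at least 50% at 8 µM in the primary screen; inactive = the rest.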 The list comes from a sample in which actives are over-represented; it also holds similar structures and randomly drawn compounds.

This test deals with Protein Mdm4 (Homo sapiens) + E3 ubiquitin-protein ligase Mdm2 (Homo sapiens) (UniProt O15151+Q00987). Nature of the test: disruptors of Mdm2/MdmX RING complex – cell-based, luminescence, split luciferase, SaOS-2, uHTS, primary screen (AID 485346). To be noted: SaOS-2 split-luciferase Mdm2/MdmX complementation, at 8 µM, active compounds read high.
Protein Mdm4 (Homo sapiens) + E3 ubiquitin-protein ligase Mdm2 (Homo sapiens), sequence (O15151 whole entry, looked up): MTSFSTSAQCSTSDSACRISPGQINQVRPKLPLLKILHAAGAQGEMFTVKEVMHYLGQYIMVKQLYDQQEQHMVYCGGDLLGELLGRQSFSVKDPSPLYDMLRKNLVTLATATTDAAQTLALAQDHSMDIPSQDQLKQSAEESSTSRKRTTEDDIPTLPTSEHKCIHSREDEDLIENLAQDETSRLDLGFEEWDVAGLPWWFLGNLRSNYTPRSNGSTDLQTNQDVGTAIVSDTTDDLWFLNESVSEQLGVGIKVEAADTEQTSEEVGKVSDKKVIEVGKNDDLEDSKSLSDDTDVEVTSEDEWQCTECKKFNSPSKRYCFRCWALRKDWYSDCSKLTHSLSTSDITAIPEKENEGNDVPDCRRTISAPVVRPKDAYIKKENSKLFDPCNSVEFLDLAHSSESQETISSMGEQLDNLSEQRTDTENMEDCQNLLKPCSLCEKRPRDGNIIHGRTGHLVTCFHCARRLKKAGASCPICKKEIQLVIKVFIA
Protein Mdm4 (Homo sapiens) + E3 ubiquitin-protein ligase Mdm2 (Homo sapiens), sequence (Q00987 whole entry, looked up): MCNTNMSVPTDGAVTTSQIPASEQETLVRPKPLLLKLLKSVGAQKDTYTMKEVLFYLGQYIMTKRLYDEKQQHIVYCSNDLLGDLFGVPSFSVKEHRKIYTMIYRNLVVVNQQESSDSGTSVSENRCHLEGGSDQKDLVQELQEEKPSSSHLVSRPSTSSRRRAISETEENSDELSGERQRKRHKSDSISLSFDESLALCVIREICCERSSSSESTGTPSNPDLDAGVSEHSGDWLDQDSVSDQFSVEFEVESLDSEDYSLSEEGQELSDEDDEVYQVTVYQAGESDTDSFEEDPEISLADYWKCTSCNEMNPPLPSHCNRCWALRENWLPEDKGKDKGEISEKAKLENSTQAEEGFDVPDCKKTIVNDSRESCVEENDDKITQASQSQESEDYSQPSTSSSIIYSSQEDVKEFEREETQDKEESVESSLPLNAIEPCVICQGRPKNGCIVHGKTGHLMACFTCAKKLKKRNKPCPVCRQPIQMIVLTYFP
With `CCCCn1c(N)c(N(CCOC)C(=O)c2cccc(OCc3ccccc3)c2)c(=O)[nH]c1=O`, the inhibition is -6.7% (inactive).
The figure for `N#Cc1cccc(CSc2nnc(CCCO)n2-c2ccccc2)c1` is 7% (inactive); for `CC(=O)Nc1ccc(NS(=O)(=O)c2ccc3c(c2)NC(=O)CC(=O)N3)cc1` it is 9.58% (inactive).
To `COc1cc(N=Cc2c(O)[nH]c3ccccc23)cc(OC)c1OC` belongs 80.2% (active).
Turning to `CCN1C(=NCc2ccc(OC)cc2)N[C@@H](CCc2ccccc2)[C@H](C(=O)NCc2ccc(OC)cc2)[C@H]1C`, the inhibition was 14.2% (inactive).
To `C/C(=C(\C#N)C(=O)NCCCN1CCOCC1)N(C)C` belongs 13.1% (inactive).
On to `Nc1nonc1-c1nc2ccccc2n1Cc1ccc(F)cc1`, for which the inhibition is 53.7% (active).
In the case of `Cc1cc(C(=O)COc2ccccc2[N+](=O)[O-])c(C)n1-c1cccc(S(=O)(=O)N2CCOCC2)c1`, the inhibition is 71.1% (active).
To `O=S1(=O)CCO[C@H]2Cc3ccccc3[C@H]2N1Cc1ccccc1` belongs -0.566% (inactive); to `COc1ccc(C(=O)ON=C2c3ccccc3-c3ccccc32)cc1OC`, 7.13% (inactive); to `CCc1cc2c(=O)n(-c3ccccc3)c(SCC(=O)O)nc2s1`, 0.424% (inactive).
To `Nc1cccc(-c2cc(-c3ccccc3)nc(-c3cccc(N)c3)n2)c1` belongs 65% (active); to `Cc1cccc(OCC(O)Cn2c(N3CCCCC3)nc3c2c(=O)[nH]c(=O)n3C)c1` (configuration not stated), -19.9% (inactive); to `COC(=O)c1ccc(/C=N/OCC(=O)Nc2cc(F)ccc2F)cc1`, -13.4% (inactive).
For the molecule `O=S(=O)(NCCS(=O)(=O)N1CCN(c2ccccc2)CC1)c1ccc(F)cc1`, the inhibition was 23.9% (inactive).
To `Cc1cccc(N(CC(=O)N=Nc2c(O)[nH]c3ccccc23)S(C)(=O)=O)c1C` belongs -22.1% (inactive); to `COc1ccc(S(=O)(=O)Nc2ccc3c(c2)OCO3)cc1Cl`, 8.27% (inactive).
To `Cc1nc(N=C(N)N)nc2c(C)cccc12` belongs 75.4% (active); to `Cc1cc(C(=O)O)c(S(C)(=O)=O)s1`, 24.5% (inactive).
To `COc1ccc(CN(C)C(=S)Nc2ccc(Cl)cc2Cl)cc1` belongs 2.13% (inactive); to `COc1ccc(CCNC(=O)COC(=O)Cc2cccc(F)c2)cc1`, 5.4% (inactive).
Consider `COc1ccc(CNC(=O)C2CCCC2)cc1`, for which the inhibition was 1.84% (inactive).
To `COc1ccc(OC)c(S(=O)(=O)NCCC(C)C)c1` belongs 22.1% (inactive).
To `CN(C)CCN(C(=O)CN1C(=O)c2ccccc2C1=O)c1nc2cc3c(cc2s1)OCCO3` belongs -9.56% (inactive); to `COc1cccc(-c2cc3nc4c(c(N5CCC6(CC5)OCCO6)n3n2)CCCC4)c1`, 22.2% (inactive).
With `FC(F)(F)c1nnc2ccc(N3CCN(c4ccccc4)CC3)nn12`, the inhibition was 26.8% (inactive).
The figure for `Cc1ccc2nc(-c3ccc(Br)cc3)cn2c1` is 61.7% (active); for `O=C(CSc1ccc(-c2ccc(Br)cc2)nn1)NCC1CCCO1` (configuration not stated) it is -18.5% (inactive); for `Cc1cccc(C(=O)Nc2ccccc2-c2nnn(CC(=O)Nc3ccc4c(c3)OCCO4)n2)c1` it is 15.2% (inactive).
The figure for `O=C1OCCN1C(=O)[C@H]1[C@H](c2ccc(Cl)cc2)C(c2cccc(Cl)c2)=NN1c1ccc(Br)cc1` is 43% (inactive); for `Cc1ccc(-n2nc3c(=O)n(C(C)C(=O)NCc4ccc5c(c4)OCO5)nc(C)c3c2C)cc1` (configuration not stated) it is 32.4% (inactive); for `Cc1ccc(-n2c(SCC(=O)NCCC3=CCCCC3)nc3n[nH]c(C)c3c2=N)cc1Cl` it is 28.5% (inactive).
Regarding `CCC(CC)c1nnc(NC(=O)c2nn(C)c(=O)c3ccccc23)s1`, the inhibition was -51.8% (inactive).
To `COc1ccccc1N(C)C(=O)c1cc(S(=O)(=O)N2CCc3ccccc32)cn1C` belongs 14.1% (inactive); to `O=C(Cc1ccc(-n2c(=O)[nH]c3ccccc3c2=O)cc1)N1CCN(c2cccc(Cl)c2)CC1`, -17% (inactive).
On to `S=c1[nH]nc(-c2ccc(Cl)cc2)n1CC1CCCO1` (configuration not stated), for which the inhibition is -1.54% (inactive).
The figure for `COc1ccc(C(=O)OCC(=O)c2cc(C)n(CC3CCCO3)c2C)cc1[N+](=O)[O-]` (configuration not stated) is 2.69% (inactive); for `C=C1CCN([C@H](C(=O)NCc2cc(OC)c(OC)c(OC)c2)C(C)C)S(=O)(=O)c2ccccc21` it is -24.7% (inactive).
To `COCCCNC(=O)/C=C/c1ccc(OCc2c(F)cccc2Cl)cc1` belongs -0.73% (inactive); to `Cc1c(CN2CCC(CO)(CCOc3ccccc3)CC2)[nH]c2ccc(Cl)cc12`, 89.6% (active).
The figure for `O=C(/C=C/c1ccc(Cl)cc1Cl)c1cccnc1` is 17.5% (inactive); for `OCC1(Cc2ccccc2C(F)(F)F)CCN(Cc2cccc3cnccc23)CC1` it is -16.9% (inactive); for `Nc1nc(CC(=O)CSc2ccc(Cl)cc2)nc(Nc2ccc(F)cc2)n1` it is 81% (active).
In the case of `COc1ccccc1N1CCN(c2ccc([N+](=O)[O-])nc2)CC1`, the inhibition is 16.1% (inactive).
The figure for `COc1ccccc1-c1c(C#N)c(N)nc2c1CCC2` is -4.18% (inactive); for `C[C@H](NC(=O)OC(C)(C)C)c1nnc(SCC(=O)Nc2ccc(Br)cc2)o1` it is 18.7% (inactive).
To `CC(Nc1nc(N2CCN(CCO)CC2)nc2ccccc12)c1ccccc1` (configuration not stated) belongs -4.68% (inactive).
The figure for `Cc1ccc(N2CC(C(=O)NCCS(=O)(=O)N3CCN(c4ccccc4)CC3)CC2=O)cc1` (configuration not stated) is 37.2% (inactive).
As for `Cc1c(C(=O)N/N=C/c2ccccc2)[nH]c2c([N+](=O)[O-])cccc12`, the inhibition was 60% (active).
Consider `COc1ccc(-c2nnc(SC(C)C(=O)NC3CC3)o2)cc1` (configuration not stated), for which the inhibition is 19.9% (inactive).
With `FC(F)(F)c1ccc(CN2C[C@@H]3C(c4ccccc4)C4(c5ccccc5)CC3(C4)[C@H]2c2ccccc2)cc1` (some centres not stated), the inhibition is 93.9% (active).
The figure for `CCOc1ccc(C(=O)CCC(=O)Nc2ccncc2)cc1` is 13.9% (inactive); for `Nc1ccc(C(=O)NCc2ccccc2)cc1` it is 3.98% (inactive); for `CCOc1ccc(N/C=C/C(=O)c2cc(OC)c(OC)c(OC)c2)cc1` it is 28.5% (inactive).
For the molecule `CCOc1cc(N2CCOCC2)c(OCC)cc1NC(=O)COc1cccc2cccnc12`, the inhibition is 90.6% (active).
Take `c1ccc2c(c1)CSc1sccc1C2=C1CCNCC1`: the inhibition is 78.5% (active).
Regarding `COc1ccccc1NC(=O)c1c(Br)cnn1C`, the inhibition was -30.1% (inactive).
